DT40 TDP1 CPT: DT40-hTDP1 cell growth loss with CPT. chicken DT40 Tdp1-/-;hTDP1 cells + 20 nM CPT, ATP luminescence, 48 h. Potency, µM (titrated, usually from 46.2 µM), most hits filed as inhibitors. actives 12% (n = 420,000). AID 686979; also: nearly all actives have a fitted effect of over 55% in size
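Chicken DT40 Tdp1-/- cells stably complemented with human TDP1 were seeded at 400 cells/well in medium containing 20 nM camptothecin, exposed to pin-transferred compounds, and grown at 37 °C for at least 48 hr. Viability was read as ATP luminescence.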
HT1080-NT tox: kills 2HG-producing HT-1080-NT fibrosarcoma cells. actives 1.6% (n = 360,000). HT-1080-NT fibrosarcoma viability, CellTiter-Glo ATP luminescence, 48 h. Potency, µM (series often up to 46.1 µM), most hits filed as cytotoxic. AID 686970;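 also: NT is the 2HG producing partner of a matched IDH1 knockdown line; nearly all actives have a fitted effect of over 55% in size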
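Fibrosarcoma NT cells, 750 per well in 5% FBS RPMI, were exposed to compound for 48 hours. Viability: CellTiter-Glo luminescence.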
HT1080 IDH1KD tx: HT-1080 IDH1 knockdown cell toxicity (counter line). Potency, µM (top dose mostly 46.1 µM), hits mostly cytotoxic. actives 2% (n = 360,000). HT-1080 IDH1 knockdown viability, ATP luminescence, 48 h
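% activity derives from luminescence (CellTiter-Glo), normalised to DMSO and no-cell wells. HT-1080-IDH1KD cells, 750/well, had 48 h compound exposure at 37 °C.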
DT40 TDP1 no CPT: qHTS for Inhibitors of human tyrosyl-DNA phosphodiesterase 1 (TDP1): qHTS in cells in absence of CPT; DT40 Tdp1-/- hTDP1 cells, no CPT, ATP luminescence, 48 h; Potency, µM (doses to about 46.2 µM), usual class: inhibitors; actives 15% (n = 420,000); also: nearly all actives have a fitted effect of over 55% in size
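Seeded 400 DT40-hTDP1 cells/well (vehicle DMSO, no 20 nM CPT); pinned compounds; ≥48 hr at 37 °C; CellTiter-Glo luminescence as viability measure.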
IL-1B inflam inh: inhibitors of inflammasome signaling (IL-1 beta secretion); actives 4.7% (n = 360,000); AID 743279; THP-1 LPS/ATP IL-1B secretion, AlphaLISA, 16 h; hits give low values; activity change, % at 57.5 µM; in the data active = activity change below about -50%; inconclusive = mostly about -30% to -49%
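THP-1 cells pretreated 1 hr with compounds (up to 57.5 uM final), then stimulated with LPS (250 ng/mL final) plus ATP (1.25 mM final); secreted IL-1B measured by AlphaLISA after 16 hr, decreased signal indicating inhibition.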
ELG1 repair inh: ELG1-dependent DNA repair inhibition | HEK293T ELG1-luciferase reporter, luminescence, 16 h; DNA damage induced by 5-fluorouridine | Potency, µM (highest dose often 46.1 µM), usual class: inhibitors | actives 2.3% (n = 330,000) | AID 504467; also: nearly all actives have a fitted effect of over 55% in size
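Step one: seed 2,000 cells per well. Step two: pin-transfer compound or DMSO alongside 5-fluorouridine. Step three: incubate 16 hr, 37 °C, 5% CO2. Step four: add ONE-Glo, wait 30 min, read luminescence.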
A number is an active result; . = inactive; ? = inconclusive; / = not tested or not shown; [ ] = another dose, or the depositor's remark. The list is not random: actives were taken first. Their share in the collection is about 19%. Unless noted, calls follow the shape of the dose curve; as a rule, active = well fitted curve in the direction sought with a large enough effect; inconclusive = small, poorly fitted or top-dose-only effect, or another doubt; inactive = no such curve, though single readings can be large; an effect the other way counts as inactive or inconclusive.

SMILES	DT40 TDP1 CPT	HT1080-NT tox	HT1080 IDH1KD tx	DT40 TDP1 no CPT	IL-1B inflam inh	ELG1 repair inh
CCOC(=O)c1c(C)[n+](-c2ccc(C)cc2)c(CC)c2cc(OC)c(OC)cc12	2.1µM	?	?	2.6µM	.	.
Cc1ccc2nc(Nc3nc(C)cc(-c4ccccc4)n3)[nH]c(=O)c2c1	21µM	.	.	15µM	.	?
Cc1ccc(Nc2nc3ccccc3c3nncn23)cc1C	8.2µM	/	/	16µM	/	/
CCOC(=O)CCC(=O)Nc1ccc(S(=O)(=O)N2CCC(C)CC2)cc1	.	.	.	.	.	.
CCc1nc2c(OCc3ccccc3C)cccn2c1N(C)C(=O)c1ccc(C)cc1	18µM	.	.	16µM	.	/
Cc1ccc(S(=O)(=O)NCCC(=O)N2CCN(Cc3ccccc3)CC2)cc1	.	.	.	.	.	.
Cc1cc(OCCOCCNCc2ccccc2)ccc1C(C)C	18µM	.	.	12µM	-63	.
COc1cccc(N=c2oc3ccc(OC)cc3cc2-c2nc3ccccc3[nH]2)c1	?	.	?	?	.	/
COc1ccc(NC(=O)N2c3ccc(OC)cc3C(C)=CC2(C)C)cc1	?	.	.	.	.	?
COc1cccc(CNC(=O)c2ccccc2NC(=O)C2=C(C)OCCS2)c1OC	18µM	.	.	12µM	.	12µM
CCC1=C[C@@H]2CN(C1)Cc1c([nH]c3ccccc13)[C@@](C(=O)OC)(c1cc3c(cc1OC)N(C)[C@H]1[C@@](O)(C(=O)OC)[C@H](OC(C)=O)[C@]4(CC)C=CCN5CC[C@]31[C@@H]54)C2	0.06µM	/	/	0.053µM	/	/
O=C(CN1CCN(S(=O)(=O)c2ccc(Cl)cc2)CC1)Nc1ccc2c(c1)OCO2	?	.	.	29µM	.	.
N#C/C(=C\c1cccs1)C(=O)c1ccccc1Cl	29µM	?	?	16µM	-98	?
COc1ccccc1S(=O)(=O)N(C)C[C@H]1Oc2ncc(Br)cc2C(=O)N([C@H](C)CO)C[C@H]1C	.	.	.	?	.	/
c1ccc(-c2nnc(SCc3nc4ccccc4[nH]3)n2Cc2ccco2)cc1	.	.	.	.	.	20.6µM
COc1ccccc1NC(C)=O	.	.	.	.	.	.
COc1ccc(CN2CNc3c(c(=O)n(C)c(=O)n3C)C2)cc1	.	.	.	.	.	.
CCn1c(CN2CCCCC2)nc2cc(NC(=O)COc3ccccc3C(C)(C)C)ccc21	.	/	/	.	/	/
Clc1ccc(/C=C/c2nc3ccccc3[nH]2)cc1	?	.	?	?	.	?
O=C(NCc1ccccc1)C1CCCN(c2ncnc3c2nc2n3CCCCC2)C1 (stereo not given)	?	.	.	21µM	.	?
Cc1c(CCCN)c2ccccc2n1Cc1ccccc1	?	?	20.6µM	16.4µM	-71.1	.
CCN(CC)CCN1C(=O)C2C(C(=O)Nc3ccc(C(C)C)cc3)C3C=CC2(O3)C1C(=O)NC1CCCCC1 (stereo not given)	.	.	?	.	.	?
CC(=O)c1ccc(N2CCN(S(=O)(=O)c3cc(-c4noc(C)n4)ccc3C)CC2)cc1	?	/	/	.	/	/
Cc1ccc(C)c(Cn2c3ccccc3c3cnn(CC(=O)N4CCCCC4)c(=O)c32)c1	?	/	/	.	/	/
O=C(CC1C(=O)N(c2ccccc2)C(=O)N1CCc1cccs1)Nc1ccc(Cl)cc1 (stereo not given)	21µM	/	/	?	/	/
SMILES	DT40 TDP1 CPT	HT1080-NT tox	HT1080 IDH1KD tx	DT40 TDP1 no CPT	IL-1B inflam inh	ELG1 repair inh
Cc1ccc(CNC(=O)CN(C)S(=O)(=O)c2ccc3c(c2)n(C)c(=O)c(=O)n3C)cc1	.	.	.	.	.	.
Cc1ccc(S(=O)(=O)N2CCN(CC(=O)Nc3ccc4c(c3)CCC4)CC2)cc1C	.	.	.	.	.	?
CCN(CC)c1c([N+](=O)[O-])ncn1C	.	.	.	.	.	.
Cc1ccc(C)c(Cn2c3ccccc3c3cnn(CC(=O)NCCCN4CCCCC4)c(=O)c32)c1	?	?	?	16µM	?	.
COC(=O)c1cccc(NC(=O)c2ccc(OC)c(Cl)c2)c1	.	.	?	?	-72	?
COc1cc(S(=O)(=O)N(Cc2cccnc2)Cc2cccc(OC)c2OC)ccc1-n1cnnn1	16µM	.	.	?	.	.
c1ccc(CSc2cc3ccccc3[nH]2)cc1	?	?	.	?	.	/
CCc1ccc(S(=O)(=O)Nc2c(NC3CCCCC3)c3ccccc3oc2=O)cc1	?	.	.	?	-63.4	.
Cc1c(CC(=O)N2CCCCC2)c(=O)oc2c(C)c3occ(C(C)(C)C)c3cc12	?	/	/	14.6µM	/	/
O=C(NCCc1ccccc1F)C1CC(=O)N(c2cccc(C(F)(F)F)c2)C1 (stereo not given)	.	.	.	.	.	/
COC(=O)c1cn(CCOc2ccc(C)cc2)c2ccccc12	?	.	.	?	.	.
COC(=O)Cc1ccc(NC(=O)c2ccccc2Cl)cc1	.	.	.	.	.	?
Cc1ccc2nc(NC(=O)CCn3c(=O)sc4ccccc43)sc2c1	18µM	.	.	?	.	.
CCOc1cc(NC(=S)Nc2cccc(OC)c2)c(OCC)cc1NC(=O)c1ccc(C)cc1	?	?	?	21µM	.	.
Cc1cc(C)n(-c2nc(SCCN(C)C)c3c4c(sc3n2)COC(C)(C)C4)n1	22µM	18µM	?	18µM	-60	18µM
Cc1nnsc1C(=O)Nc1ccc(S(=O)(=O)N2CCC(C)CC2)cc1	?	.	.	10µM	-55	7.3µM
COc1ccc(/C(C)=N/OC/C(O)=C(\C#N)c2nc3ccccc3[nH]2)cc1OC	?	?	.	16.4µM	.	.
O=C1CCCN2N=C(SCC(=O)Nc3ccc(Cl)cc3)SC2=N1	.	.	.	.	.	.
CCOC(=O)CN1N=C(/C=C/c2ccccc2)CCC1=O	.	.	.	.	.	/
CCC(CO)Nc1nc2ccc(Cl)cc2c2ccccc12 (stereo not given)	?	?	18.4µM	?	-78.6	.
O=C(NCCc1ccc(F)cc1)C(=O)NCC(c1cccs1)S(=O)(=O)c1cccs1 (stereo not given)	?	/	/	25.9µM	/	/
CCOc1ncccc1C(=O)NNC(=O)c1csc(N2CCOCC2)n1	26µM	.	.	?	.	.
Oc1ccc(/C=C/c2ccnc3ccccc23)cc1	18µM	?	?	12µM	-62	.
